{
  "source": "PubChem BioAssay AID2549",
  "about": "(National Center for Advancing Translational Sciences (NCATS), 2010)",
  "note": "“And” between values parts separate entries of the source, which are not always exact repeats. Identical values can stand only once. Out of some 240,000 compounds screened, about 1,300 (0.54%) were called active. Inconclusive results (about 1%) are left out. Calls come from the whole dose curve; as a rule, active = well fitted inhibition curve with a large enough effect; inconclusive = small, poorly fitted or top-dose-only effect; inactive = flat fitted curve, though single readings scatter. The sample as a whole holds a higher share of actives than the screen did. The source holds several records for some structures; these can differ, active in one and inactive in another. Potency is the fitted concentration of half-maximal effect.",
  "data": [
    {"target": "ATP-dependent DNA helicase Q1 (Homo sapiens) (UniProt P46063)", "sequence (P46063 whole entry, looked up)": "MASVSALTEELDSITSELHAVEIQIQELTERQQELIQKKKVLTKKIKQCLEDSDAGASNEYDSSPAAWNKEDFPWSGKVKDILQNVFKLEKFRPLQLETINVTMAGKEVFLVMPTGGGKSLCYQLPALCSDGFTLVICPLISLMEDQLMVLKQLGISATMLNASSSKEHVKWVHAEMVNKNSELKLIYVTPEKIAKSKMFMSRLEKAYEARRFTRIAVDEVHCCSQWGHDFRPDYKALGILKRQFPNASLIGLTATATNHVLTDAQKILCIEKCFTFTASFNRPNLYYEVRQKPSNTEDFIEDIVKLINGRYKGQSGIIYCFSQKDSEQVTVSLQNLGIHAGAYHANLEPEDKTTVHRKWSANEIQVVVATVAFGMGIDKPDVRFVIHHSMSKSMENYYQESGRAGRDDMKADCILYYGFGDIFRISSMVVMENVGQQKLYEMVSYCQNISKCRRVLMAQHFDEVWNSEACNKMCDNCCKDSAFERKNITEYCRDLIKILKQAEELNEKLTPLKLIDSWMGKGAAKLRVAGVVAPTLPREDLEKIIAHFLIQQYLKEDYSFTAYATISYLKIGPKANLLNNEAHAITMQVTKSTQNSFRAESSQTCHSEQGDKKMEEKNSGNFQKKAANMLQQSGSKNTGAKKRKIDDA", "assay": "qHTS Assay for Inhibitors of RecQ-Like Dna Helicase 1 (RECQ1); note: nearly all actives have a fitted effect of over 30% in size;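 for activity, negative = inhibition: plate controls were vehicle for no effect and no enzyme for full effect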", "conditions": "RECQ1 DNA unwinding, red fluorescence kinetic read; series mostly up to 57.3 µM; activity, negative = inhibition: at the top concentration", "summary_of_the_method": "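RECQ1T1 50 nM; forked duplex (20 bp + 30-nt ss tails) 200 nM, ATP 2 mM final; pH 8.0, 2 mM MgCl2, 2.5 ug/ml poly(dI-dC); 15 min compound preincubation; discontinuous kinetic read over 2 h at RT.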", "values": [
      {"smiles": "COc1ccc(NC(=O)Cn2c(=O)n(Cc3ccco3)c(=O)c3ccccc32)cc1", "activity, negative = inhibition": "-4.47% (inactive)"},
      {"smiles": "N#C/C(=C\\c1ccc(O)c(O)c1)C(=O)NCc1ccccc1", "Potency": "inactive and 31.6 µM (active)"},
      {"smiles": "COc1ccc(C2CC(O)(c3ccccc3)Oc3cc(C)cc(C)c32)cc1", "note": "(stereo not drawn)", "activity, negative = inhibition": "-17% (inactive)"},
      {"smiles": "Cc1cc(Cl)ccc1NNC(=O)c1snnc1C", "activity, negative = inhibition": "-2.2% (inactive)"},
      {"smiles": "Cc1cs/c(=N\\N=C\\c2ccc(O)cc2)n1Cc1ccco1", "activity, negative = inhibition": "-8.6% (inactive)"},
      {"smiles": "COc1ccc(C[C@H](C(=O)O)N2C(=O)c3ccc(C(=O)O)cc3C2=O)cc1", "outcome": "inactive"},
      {"smiles": "CCOC(OCC)OCC", "outcome": "inactive"},
      {"smiles": "COc1cc(OC)c2c(C)cc(=O)oc2c1C(CCN1CCCCC1)c1ccc(N(C)C)cc1", "note": "(stereo not drawn)", "outcome": "inactive"},
      {"smiles": "O=[N+]([O-])c1cc(S(=O)(=O)Nc2cccc(Cl)c2)ccc1N=Nc1c(O)[nH]c2ccccc12", "outcome": "inactive"},
      {"smiles": "COC(OC)c1ccnc(SCc2ccccc2Cl)n1", "activity, negative = inhibition": "-7.6% (inactive)"},
      {"smiles": "Cn1c2ccccc2c(=O)c2c(O)cccc21", "activity, negative = inhibition": "-0.553% (inactive)"},
      {"smiles": "Cc1ccc(NC(=O)CC2S/C(=N/N=C3\\CCCc4ccccc43)NC2=O)cc1", "note": "(stereo not drawn)", "Potency": "25.1 µM (active)"},
      {"smiles": "COCCNC(=O)/C(C#N)=C/c1cccc(OCc2ccccc2)c1", "activity, negative = inhibition": "-4.31% (inactive)"},
      {"smiles": "COc1ccc(-c2ccc(C3C4C=CCCC4(C)C(=O)N3Cc3ccccc3)c(F)c2)cc1OC", "note": "(stereo not drawn)", "activity, negative = inhibition": "-11% (inactive)"},
      {"smiles": "C=CCOC(=O)C(=C)C", "Potency": "inactive"},
      {"smiles": "O=C1CSC(=S)N1/N=C/c1ccc(O)c([N+](=O)[O-])c1", "Potency": "25.1 µM (active)"},
      {"smiles": "O=C1C[C@@H](c2ccc3ccccc3c2)N1S(=O)(=O)c1ccccc1[N+](=O)[O-]", "activity, negative = inhibition": "-3.07% (inactive)"},
      {"smiles": "CCCCOC(=O)c1ccc(NC(c2ccc(C)cc2)P(=O)(OC)OC)cc1", "note": "(stereo not drawn)", "Potency": "17.8 µM (active)"},
      {"smiles": "Nc1nc(SCc2ccccc2Cl)n[nH]1", "activity, negative = inhibition": "-13.7% (inactive)"},
      {"smiles": "Cc1ccccc1NC(=O)CN1C(=O)N/C(=C\\c2cccn2-c2cccc(C(=O)O)c2)C1=O", "Potency": "14.1 µM (active)"},
      {"smiles": "COc1cccc(-c2cc(=O)c3cc(NC(=O)c4ccc(C)cc4)ccc3[nH]2)c1", "outcome": "inactive [at 81.1 µM]"},
      {"smiles": "CCOC(=O)CC1C(=O)NCCN1c1nc2c(C)cccn2c(=O)c1/C=C1\\SC(=S)N(C(C)CC)C1=O", "note": "(stereo not drawn)", "Potency": "35.5 µM (active)"},
      {"smiles": "Cc1ccc(S(=O)(=O)Oc2ccc(/C=N/NC(=O)c3c(Cl)cnn3C)cc2)cc1", "activity, negative = inhibition": "-2.22% (inactive)"},
      {"smiles": "Cc1cccc(C2c3[nH]c4ccccc4c3CCN2C(=O)c2cc(-c3cccn3C)n[nH]2)n1", "note": "(stereo not drawn)", "activity, negative = inhibition": "-1.43% (inactive)"},
      {"smiles": "O=C1c2ccccc2C(=O)N1Cc1cc(-c2ccccc2Cl)no1", "Potency": "31.6 µM (active)"},
      {"smiles": "Cc1noc(C)c1-c1ccc2ncnc(NC(C)c3ccco3)c2c1", "note": "(stereo not drawn)", "activity, negative = inhibition": "2.54% (inactive)"},
      {"smiles": "O=C1c2cccc(OCC(=O)N3N=C(c4cccs4)CC3c3ccc(F)cc3)c2CCN1Cc1ccccc1", "note": "(stereo not drawn)", "activity, negative = inhibition": "-5.93% (inactive)"},
      {"smiles": "Cc1cccc(NC(=O)CN2C(=O)c3ccccc3C2=O)c1C", "outcome": "inactive"},
      {"smiles": "CC(C)(C)c1cc(C(=O)N/N=C/c2ccc([N+](=O)[O-])s2)n[nH]1", "activity, negative = inhibition": "6.11% (inactive)"},
      {"smiles": "CCOc1ccc(NC(=O)CCC(=O)N/N=C/c2ccc([N+](=O)[O-])s2)cc1", "activity, negative = inhibition": "4.95% (inactive)"},
      {"smiles": "CC12CCC(C(=O)N(NC(=O)c3ccccc3O)C1=O)C2(C)C", "note": "(stereo not drawn)", "Potency": "39.8 µM (active)"},
      {"smiles": "O=C(O)c1ccc(/C=C2/SC(=S)N(c3cccc(C(F)(F)F)c3)C2=O)cc1", "activity, negative = inhibition": "8.17% (inactive)"},
      {"smiles": "OC(CCl)CCl", "activity, negative = inhibition": "-12.1% (inactive)"},
      {"smiles": "Cc1ccccc1-c1nnc(SCC(=O)NCc2ccc3c(c2)OCO3)n1C", "activity, negative = inhibition": "-1.82% (inactive)"},
      {"smiles": "O=C(N/N=C/c1ccccn1)c1cccnc1", "activity, negative = inhibition": "6.97% (inactive)"},
      {"smiles": "O=C(Nc1nnc(SCc2ccccc2)s1)c1ccco1", "activity, negative = inhibition": "7.11% (inactive)"},
      {"smiles": "Nc1ccc2nc3c(=O)[nH]c(=S)[nH]c3nc2c1", "Potency": "7.94 µM (active)"},
      {"smiles": "O=c1[nH]c(=O)c2nc3ccccc3nc2[nH]1", "outcome": "inactive"},
      {"smiles": "C=CCn1c(SCc2csc(C)n2)nc2scc(-c3ccc(C)o3)c2c1=O", "activity, negative = inhibition": "-1.43% (inactive)"},
      {"smiles": "COC(=O)C(CC(C)C)NS(=O)(=O)c1cc(Br)ccc1Br", "note": "(stereo not drawn)", "outcome": "inactive"},
      {"smiles": "O=[N+]([O-])c1ccccc1S(=O)(=O)Nc1cccc2cccnc12", "outcome": "inactive"},
      {"smiles": "O=c1nc2s/c(=C\\c3ccco3)c(=O)n2nc1Cc1ccccc1", "Potency": "5.01 µM (active)"},
      {"smiles": "CCC1(CC)C(=O)C2=C3C1[C@H](C(=O)OC)C=C(C(=O)OC)C[C@H]3[C@H]1C(=O)N(Cc3ccccc3)C(=O)[C@H]1[C@H]2C", "note": "(stereo partly drawn)", "outcome": "inactive"},
      {"smiles": "Cc1nnnn1/C(=C\\c1ccccc1)C(=O)OCC(=O)N1CC2(C)CC1CC(C)(C)C2", "note": "(stereo not drawn)", "activity, negative = inhibition": "4.69% (inactive)"},
      {"smiles": "O=C(CSc1ncn[nH]1)NCc1ccc2c(c1)OCO2", "activity, negative = inhibition": "-11.6% (inactive)"},
      {"smiles": "CC1CCCC(NC(=O)COC(=O)[C@@H]2CC(O)CN2S(=O)(=O)c2ccc3c(c2)OCCO3)C1C", "note": "(stereo partly drawn)", "activity, negative = inhibition": "-3.5% (inactive)"},
      {"smiles": "CN(c1ccccc1)c1ccc(/C=c2\\s/c(=C(/C#N)C(=O)C(C)(C)C)n(Cc3ccco3)c2=O)cc1", "Potency": "17.8 µM (active)"},
      {"smiles": "Brc1ccc(CSc2ccc(-c3ccco3)nn2)cc1", "outcome": "inactive"}
    ]}
  ]
}
